Among the data in publication PMC7862700, “An all-to-all approach to the identification of sequence-specific readers for epigenetic DNA modifications on cytosine” are binding signal values, retold here.

Holding throughout (assay): DAPPL (digital affinity profiling via proximity ligation, sequencing); 10 mM Tris-HCl pH 7.5, 50 mM NaCl, 1 mM DTT, 4% glycerol, room temperature, 30 min; GST-TFs on glutathione beads, 16-mer random dsDNA library, 0.1% formaldehyde crosslink after washing; high values mean tight binding
Common to all, as to conditions: protein: recombinant; tags: N-terminal GST; dsDNA, one strand shown

Experiment [1] concerns the target T1, FLI1 (Homo sapiens, UniProt Q01543 1-452).
T1 sequence: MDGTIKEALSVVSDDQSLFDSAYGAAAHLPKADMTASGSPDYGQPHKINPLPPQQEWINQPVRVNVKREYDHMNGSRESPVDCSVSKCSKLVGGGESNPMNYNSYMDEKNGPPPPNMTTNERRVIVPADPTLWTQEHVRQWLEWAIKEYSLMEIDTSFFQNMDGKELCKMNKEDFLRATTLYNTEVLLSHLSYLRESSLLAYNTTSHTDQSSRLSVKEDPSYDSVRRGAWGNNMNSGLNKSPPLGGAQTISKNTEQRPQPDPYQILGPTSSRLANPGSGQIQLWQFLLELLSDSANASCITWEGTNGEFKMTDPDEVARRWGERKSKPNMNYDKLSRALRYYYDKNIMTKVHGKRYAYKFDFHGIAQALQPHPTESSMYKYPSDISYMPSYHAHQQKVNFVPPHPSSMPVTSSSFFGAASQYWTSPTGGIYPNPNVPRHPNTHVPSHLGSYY
In short, it runs like this:
(§1)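 Beads coated with glutathione captured GST-fused human transcription factors that had been expressed in yeast, and the factors were then given DNA barcodes and pooled with a tag-only sample. The pools were incubated with 200 nmole of a random double-stranded 16-mer DNA library in Tris/NaCl/DTT/glycerol buffer for 30 min at room temperature, washed, crosslinked with 0.1% formaldehyde and proximity-ligated with BsaI/T4 ligase at 37 °C for 1 h. PCR amplification and Illumina NextSeq500 sequencing came last. Binding signal is each hexamer's read frequency for a factor divided by its frequency for the tag-only sample.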

Experiment [2] deals with T2, GABPA (Homo sapiens, UniProt Q06546 1-454).
T2 sequence: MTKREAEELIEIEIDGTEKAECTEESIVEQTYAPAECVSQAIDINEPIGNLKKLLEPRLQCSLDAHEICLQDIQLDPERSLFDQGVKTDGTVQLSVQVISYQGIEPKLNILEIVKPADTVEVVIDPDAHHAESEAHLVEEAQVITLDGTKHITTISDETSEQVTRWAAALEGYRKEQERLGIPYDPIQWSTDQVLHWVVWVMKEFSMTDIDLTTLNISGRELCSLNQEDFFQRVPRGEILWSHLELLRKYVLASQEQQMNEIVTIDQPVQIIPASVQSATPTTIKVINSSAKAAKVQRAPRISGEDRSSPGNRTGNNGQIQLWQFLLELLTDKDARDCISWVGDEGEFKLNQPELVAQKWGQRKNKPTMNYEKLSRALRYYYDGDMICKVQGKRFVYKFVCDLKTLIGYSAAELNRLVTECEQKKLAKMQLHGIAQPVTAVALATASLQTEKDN
In short, it runs like this:
as §1

Experiment [3] has as its target T3, ERG (Homo sapiens, UniProt P11308 1-479).
T3 sequence: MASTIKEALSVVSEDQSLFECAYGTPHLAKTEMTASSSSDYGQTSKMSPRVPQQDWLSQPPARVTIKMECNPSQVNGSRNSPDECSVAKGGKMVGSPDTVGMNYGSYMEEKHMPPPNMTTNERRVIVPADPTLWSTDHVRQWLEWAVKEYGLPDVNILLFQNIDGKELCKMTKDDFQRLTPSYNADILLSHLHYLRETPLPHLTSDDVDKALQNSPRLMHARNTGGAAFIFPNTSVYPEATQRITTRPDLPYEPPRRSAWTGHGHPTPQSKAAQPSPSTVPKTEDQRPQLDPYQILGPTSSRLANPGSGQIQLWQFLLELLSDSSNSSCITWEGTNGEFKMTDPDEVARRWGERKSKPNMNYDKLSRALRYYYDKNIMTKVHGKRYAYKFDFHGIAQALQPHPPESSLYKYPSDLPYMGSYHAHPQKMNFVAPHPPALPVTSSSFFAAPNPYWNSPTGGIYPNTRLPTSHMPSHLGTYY
A digest of the protocol:
as §1

Experiment [4] addresses ELF1 (Homo sapiens, UniProt P32519 1-619). In short, it runs like this: as §1
The target in experiment [5] is T4, EHF (Homo sapiens, UniProt Q9NZC4 1-300).
T4 sequence: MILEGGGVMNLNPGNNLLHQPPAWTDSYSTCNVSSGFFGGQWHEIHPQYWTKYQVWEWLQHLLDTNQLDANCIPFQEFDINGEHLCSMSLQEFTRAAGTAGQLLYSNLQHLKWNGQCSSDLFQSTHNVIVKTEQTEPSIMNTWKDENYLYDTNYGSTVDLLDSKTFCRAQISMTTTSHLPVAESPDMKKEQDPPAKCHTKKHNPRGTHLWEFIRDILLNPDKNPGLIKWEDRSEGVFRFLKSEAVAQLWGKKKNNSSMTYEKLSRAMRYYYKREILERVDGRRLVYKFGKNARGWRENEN
A digest of the protocol:
as §1

In experiment [6] the target is SPI1 (Homo sapiens, UniProt P17947 1-270). In short, it runs like this: as §1
Experiment [7] has as its target SPIB (Homo sapiens, UniProt Q01892 1-262). A digest of the protocol: as §1
The target of experiment [8] is T5, ELK3 (Homo sapiens, UniProt P41970 1-407).
T5 sequence: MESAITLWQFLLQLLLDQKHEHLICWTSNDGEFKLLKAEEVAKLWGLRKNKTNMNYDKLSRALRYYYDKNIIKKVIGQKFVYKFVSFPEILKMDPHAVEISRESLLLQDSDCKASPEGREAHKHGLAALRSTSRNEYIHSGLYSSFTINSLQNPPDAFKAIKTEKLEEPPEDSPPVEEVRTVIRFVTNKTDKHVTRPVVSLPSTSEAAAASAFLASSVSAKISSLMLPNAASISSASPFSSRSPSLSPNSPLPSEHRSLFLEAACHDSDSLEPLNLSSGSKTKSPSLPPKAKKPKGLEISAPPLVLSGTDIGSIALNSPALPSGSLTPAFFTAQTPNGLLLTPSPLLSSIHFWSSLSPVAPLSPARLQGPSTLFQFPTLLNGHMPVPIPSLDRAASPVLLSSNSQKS
A digest of the protocol:
as §1

Experiment [9] concerns the target T6, FEV (Homo sapiens, UniProt Q99581 1-238).
T6 sequence: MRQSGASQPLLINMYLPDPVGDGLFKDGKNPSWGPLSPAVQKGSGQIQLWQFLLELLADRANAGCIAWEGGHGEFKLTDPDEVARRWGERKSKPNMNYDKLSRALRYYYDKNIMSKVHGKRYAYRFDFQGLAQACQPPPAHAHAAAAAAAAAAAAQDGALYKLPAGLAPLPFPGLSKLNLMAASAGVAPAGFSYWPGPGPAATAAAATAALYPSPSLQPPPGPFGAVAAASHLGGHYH
A digest of the protocol: as §1

Experiment [10] concerns the target ETV5 (Homo sapiens, UniProt P41161 1-510). In short, it runs like this: as §1
The target in experiment [11] is T7, SPIC (Homo sapiens, UniProt Q8N5J4 1-248).
T7 sequence: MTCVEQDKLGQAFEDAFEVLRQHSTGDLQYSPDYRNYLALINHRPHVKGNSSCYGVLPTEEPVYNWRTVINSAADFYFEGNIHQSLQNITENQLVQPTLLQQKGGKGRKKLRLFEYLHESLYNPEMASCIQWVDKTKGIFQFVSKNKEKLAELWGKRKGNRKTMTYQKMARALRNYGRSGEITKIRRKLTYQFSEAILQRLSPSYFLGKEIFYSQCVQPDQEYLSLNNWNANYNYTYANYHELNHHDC
A digest of the protocol:
as §1

For experiment [12], the target named is ELF4 (Homo sapiens, UniProt Q99607 1-663). In short, it runs like this: as §1
For experiment [13], the target named is ETV1 (Homo sapiens, UniProt P50549 1-477). A digest of the protocol: as §1
In experiment [14] the target is T8, ERF (Homo sapiens, UniProt P50548 1-548).
T8 sequence: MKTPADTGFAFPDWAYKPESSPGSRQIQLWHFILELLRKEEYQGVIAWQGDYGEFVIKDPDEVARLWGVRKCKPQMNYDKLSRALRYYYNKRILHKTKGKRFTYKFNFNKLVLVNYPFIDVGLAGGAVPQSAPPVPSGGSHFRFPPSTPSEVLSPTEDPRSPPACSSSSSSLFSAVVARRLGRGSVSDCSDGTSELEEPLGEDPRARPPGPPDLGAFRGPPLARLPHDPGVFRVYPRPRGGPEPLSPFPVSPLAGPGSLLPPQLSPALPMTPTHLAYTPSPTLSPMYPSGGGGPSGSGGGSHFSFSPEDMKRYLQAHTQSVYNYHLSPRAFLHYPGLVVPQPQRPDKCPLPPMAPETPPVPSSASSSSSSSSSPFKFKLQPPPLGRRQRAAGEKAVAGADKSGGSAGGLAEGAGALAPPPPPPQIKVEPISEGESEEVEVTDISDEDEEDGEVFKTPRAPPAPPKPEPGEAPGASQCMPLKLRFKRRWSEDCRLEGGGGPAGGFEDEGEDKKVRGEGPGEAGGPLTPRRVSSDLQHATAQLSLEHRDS
In short, it runs like this:
as §1

Experiment [15] deals with T9, ETS2 (Homo sapiens, UniProt P15036 1-469).
T9 sequence: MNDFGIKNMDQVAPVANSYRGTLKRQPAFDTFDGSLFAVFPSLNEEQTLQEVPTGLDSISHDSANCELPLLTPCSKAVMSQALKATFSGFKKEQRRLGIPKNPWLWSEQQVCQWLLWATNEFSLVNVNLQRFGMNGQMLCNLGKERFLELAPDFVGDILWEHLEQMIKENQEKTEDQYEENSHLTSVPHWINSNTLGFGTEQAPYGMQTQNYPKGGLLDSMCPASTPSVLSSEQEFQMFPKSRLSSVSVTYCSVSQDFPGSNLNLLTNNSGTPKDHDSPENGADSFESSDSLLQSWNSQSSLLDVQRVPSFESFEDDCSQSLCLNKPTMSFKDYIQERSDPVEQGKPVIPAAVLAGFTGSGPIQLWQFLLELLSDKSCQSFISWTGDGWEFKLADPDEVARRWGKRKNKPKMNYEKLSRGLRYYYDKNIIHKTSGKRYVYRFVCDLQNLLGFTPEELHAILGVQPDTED
A digest of the protocol: as §1

Experiment [16] deals with T10, ELF5 (Homo sapiens, UniProt Q9UKW6-2 1-255).
T10 sequence: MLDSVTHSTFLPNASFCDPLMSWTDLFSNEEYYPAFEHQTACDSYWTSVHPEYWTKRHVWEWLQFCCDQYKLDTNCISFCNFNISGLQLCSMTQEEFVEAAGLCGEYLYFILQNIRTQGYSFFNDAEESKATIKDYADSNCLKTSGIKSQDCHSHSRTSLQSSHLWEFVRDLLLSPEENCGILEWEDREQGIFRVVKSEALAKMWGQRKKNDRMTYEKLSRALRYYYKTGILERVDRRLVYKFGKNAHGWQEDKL
In short, it runs like this: as §1

For experiment [17], the target named is T11, ETV3 (Homo sapiens, UniProt P41162-2 1-143).
T11 sequence: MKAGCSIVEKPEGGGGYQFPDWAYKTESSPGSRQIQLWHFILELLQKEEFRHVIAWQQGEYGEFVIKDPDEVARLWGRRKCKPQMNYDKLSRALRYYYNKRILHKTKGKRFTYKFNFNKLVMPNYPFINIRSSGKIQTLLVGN
A digest of the protocol:
as §1

For experiment [18], the target named is ETV6 (Homo sapiens, UniProt P41212 1-452). In short, it runs like this:
as §1

The target of experiment [19] is T12, ETV3L (Homo sapiens, UniProt Q6ZN32 1-361).
T12 sequence: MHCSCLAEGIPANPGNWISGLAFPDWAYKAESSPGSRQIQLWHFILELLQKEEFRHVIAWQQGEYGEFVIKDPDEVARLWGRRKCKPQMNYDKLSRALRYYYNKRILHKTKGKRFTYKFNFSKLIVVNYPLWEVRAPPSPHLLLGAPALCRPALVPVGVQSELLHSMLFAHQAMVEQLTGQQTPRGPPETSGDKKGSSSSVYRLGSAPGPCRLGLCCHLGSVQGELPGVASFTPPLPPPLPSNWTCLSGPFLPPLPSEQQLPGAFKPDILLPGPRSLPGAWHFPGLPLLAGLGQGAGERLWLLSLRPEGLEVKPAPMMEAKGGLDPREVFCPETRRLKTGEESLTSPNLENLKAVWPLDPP
In short, it runs like this:
as §1

Sequence of ELF4 (Q99607 whole entry): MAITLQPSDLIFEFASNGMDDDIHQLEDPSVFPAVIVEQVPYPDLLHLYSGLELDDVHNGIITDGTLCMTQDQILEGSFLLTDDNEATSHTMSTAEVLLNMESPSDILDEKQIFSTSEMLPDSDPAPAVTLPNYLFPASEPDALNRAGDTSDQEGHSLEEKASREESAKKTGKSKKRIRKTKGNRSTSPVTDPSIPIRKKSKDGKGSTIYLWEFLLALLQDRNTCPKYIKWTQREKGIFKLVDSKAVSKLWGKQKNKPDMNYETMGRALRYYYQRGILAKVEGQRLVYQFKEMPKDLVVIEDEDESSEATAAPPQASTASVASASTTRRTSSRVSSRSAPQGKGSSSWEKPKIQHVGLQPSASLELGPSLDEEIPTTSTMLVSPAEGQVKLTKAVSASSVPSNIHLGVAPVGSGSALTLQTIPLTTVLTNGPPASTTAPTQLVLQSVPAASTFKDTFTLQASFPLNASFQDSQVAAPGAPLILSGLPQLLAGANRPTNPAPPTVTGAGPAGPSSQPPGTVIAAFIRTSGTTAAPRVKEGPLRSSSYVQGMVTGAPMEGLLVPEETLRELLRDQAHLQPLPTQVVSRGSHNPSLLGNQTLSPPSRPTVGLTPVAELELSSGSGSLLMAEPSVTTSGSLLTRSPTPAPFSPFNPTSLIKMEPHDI
Sequence of ETV5 (P41161 whole entry): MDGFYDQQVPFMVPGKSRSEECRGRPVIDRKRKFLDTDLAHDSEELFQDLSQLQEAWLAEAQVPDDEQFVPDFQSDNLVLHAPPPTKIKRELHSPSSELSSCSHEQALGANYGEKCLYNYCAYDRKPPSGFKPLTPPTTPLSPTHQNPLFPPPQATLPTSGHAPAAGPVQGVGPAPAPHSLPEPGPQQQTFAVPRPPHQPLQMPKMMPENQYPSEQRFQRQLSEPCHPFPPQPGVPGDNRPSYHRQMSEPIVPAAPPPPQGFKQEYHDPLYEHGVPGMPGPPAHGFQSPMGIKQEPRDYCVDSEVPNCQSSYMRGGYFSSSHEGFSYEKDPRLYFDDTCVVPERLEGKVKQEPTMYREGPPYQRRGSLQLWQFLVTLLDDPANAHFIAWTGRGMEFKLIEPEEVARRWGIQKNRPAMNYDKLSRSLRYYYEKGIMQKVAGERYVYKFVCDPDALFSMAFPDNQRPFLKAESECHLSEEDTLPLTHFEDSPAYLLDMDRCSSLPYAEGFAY
Sequence of ELF1 (P32519 whole entry): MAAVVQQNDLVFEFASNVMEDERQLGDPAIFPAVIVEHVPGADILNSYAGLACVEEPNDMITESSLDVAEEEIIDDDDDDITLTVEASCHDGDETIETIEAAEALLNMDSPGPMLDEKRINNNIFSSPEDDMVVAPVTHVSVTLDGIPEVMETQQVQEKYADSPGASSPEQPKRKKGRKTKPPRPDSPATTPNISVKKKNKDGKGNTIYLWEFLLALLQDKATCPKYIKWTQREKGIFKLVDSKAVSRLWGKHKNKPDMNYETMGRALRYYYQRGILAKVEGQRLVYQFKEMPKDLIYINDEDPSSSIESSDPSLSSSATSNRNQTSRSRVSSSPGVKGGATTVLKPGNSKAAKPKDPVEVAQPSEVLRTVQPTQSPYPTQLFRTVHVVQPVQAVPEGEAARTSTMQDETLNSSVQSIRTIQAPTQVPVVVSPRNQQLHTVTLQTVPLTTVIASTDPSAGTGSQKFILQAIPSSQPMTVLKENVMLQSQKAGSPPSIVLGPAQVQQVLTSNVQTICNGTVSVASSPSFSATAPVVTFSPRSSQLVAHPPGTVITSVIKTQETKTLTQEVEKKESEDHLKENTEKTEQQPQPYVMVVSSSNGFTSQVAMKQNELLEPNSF
Sequence of ETV1 (P50549 whole entry): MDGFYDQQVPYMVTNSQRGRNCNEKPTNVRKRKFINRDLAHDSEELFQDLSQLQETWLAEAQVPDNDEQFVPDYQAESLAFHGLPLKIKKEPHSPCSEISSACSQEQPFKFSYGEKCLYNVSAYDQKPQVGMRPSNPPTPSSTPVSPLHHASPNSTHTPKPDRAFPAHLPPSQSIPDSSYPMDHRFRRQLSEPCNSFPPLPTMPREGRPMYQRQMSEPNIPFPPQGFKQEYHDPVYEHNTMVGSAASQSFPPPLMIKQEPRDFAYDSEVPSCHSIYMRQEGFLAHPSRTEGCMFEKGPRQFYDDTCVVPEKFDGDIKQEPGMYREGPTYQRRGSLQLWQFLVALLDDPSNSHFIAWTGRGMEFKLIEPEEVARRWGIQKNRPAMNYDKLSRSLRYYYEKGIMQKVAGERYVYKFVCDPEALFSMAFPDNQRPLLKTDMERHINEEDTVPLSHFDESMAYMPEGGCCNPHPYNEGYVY
Sequence of ETV6 (P41212 whole entry): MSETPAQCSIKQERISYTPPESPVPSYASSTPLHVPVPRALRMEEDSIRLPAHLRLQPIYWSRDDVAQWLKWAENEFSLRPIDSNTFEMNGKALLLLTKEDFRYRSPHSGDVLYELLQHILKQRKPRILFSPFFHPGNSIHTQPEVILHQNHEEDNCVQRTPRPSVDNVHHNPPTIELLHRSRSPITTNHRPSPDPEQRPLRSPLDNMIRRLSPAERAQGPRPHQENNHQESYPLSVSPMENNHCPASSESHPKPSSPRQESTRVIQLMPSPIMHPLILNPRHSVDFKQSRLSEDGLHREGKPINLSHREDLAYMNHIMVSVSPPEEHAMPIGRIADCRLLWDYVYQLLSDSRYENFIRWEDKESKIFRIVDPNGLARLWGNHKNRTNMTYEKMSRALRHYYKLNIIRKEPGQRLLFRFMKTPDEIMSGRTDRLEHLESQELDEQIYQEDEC
Sequence of SPIB (Q01892 whole entry): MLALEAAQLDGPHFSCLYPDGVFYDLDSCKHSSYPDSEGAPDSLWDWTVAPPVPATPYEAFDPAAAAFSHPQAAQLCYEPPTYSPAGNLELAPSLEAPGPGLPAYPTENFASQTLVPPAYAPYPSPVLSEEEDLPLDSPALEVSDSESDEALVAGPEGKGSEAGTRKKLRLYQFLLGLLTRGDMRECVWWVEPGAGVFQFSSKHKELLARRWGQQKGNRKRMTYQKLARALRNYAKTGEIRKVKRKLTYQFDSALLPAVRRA

Consider CGCTAT, for which the binding signal in experiment [1] was 1.13 fold enrichment (6-mer frequency, TF over GST control); in experiment [2] it was 1.07 fold enrichment (6-mer frequency, TF over GST control); in experiment [3], 1.09 fold enrichment (6-mer frequency, TF over GST control); in experiment [4], 1.09 fold enrichment (6-mer frequency, TF over GST control); in [5] it was 1.06 fold enrichment (6-mer frequency, TF over GST control); in experiment [6], 1.11 fold enrichment (6-mer frequency, TF over GST control). Further, the binding signal is 1.12 fold enrichment (6-mer frequency, TF over GST control) in experiment [7]; 1.13 fold enrichment (6-mer frequency, TF over GST control) in experiment [8]; 1.04 fold enrichment (6-mer frequency, TF over GST control) in experiment [9]; 1.1 fold enrichment (6-mer frequency, TF over GST control) in experiment [10]; 1.01 fold enrichment (6-mer frequency, TF over GST control) in [11]; 1.15 fold enrichment (6-mer frequency, TF over GST control) in [12]. Further, the binding signal in experiment [13] is 1.09 fold enrichment (6-mer frequency, TF over GST control); in experiment [14], 1.16 fold enrichment (6-mer frequency, TF over GST control); in [15] it was 1.03 fold enrichment (6-mer frequency, TF over GST control); in experiment [16], 1.16 fold enrichment (6-mer frequency, TF over GST control); in [17] it was 1.14 fold enrichment (6-mer frequency, TF over GST control); in [18], 1.09 fold enrichment (6-mer frequency, TF over GST control).

In the case of GGTCCT, the binding signal is 1.02 fold enrichment (6-mer frequency, TF over GST control) in experiment [1]; 1.01 fold enrichment (6-mer frequency, TF over GST control) in [3]; 1.06 fold enrichment (6-mer frequency, TF over GST control) in experiment [4]; 1 fold enrichment (6-mer frequency, TF over GST control) in experiment [10]; 1.11 fold enrichment (6-mer frequency, TF over GST control) in experiment [11]; 1.02 fold enrichment (6-mer frequency, TF over GST control) in [12]. The binding signal is 1.16 fold enrichment (6-mer frequency, TF over GST control) in experiment [14] and 1.03 fold enrichment (6-mer frequency, TF over GST control) in [19].
